The subject of the first experiment is LXRb homodimer (NR concentration 270 nM). The experiment can be described thus: PBM binding z-score (relative to random genomic background probes); higher = stronger binding; sequences stand for … in GC…GCGATTGACAGCGTAGAATGAAGG
In outline:
(§1)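 Random background probes are the reference for binding z-scores. These scores derive from regression-normalized fluorescence on custom Agilent 4×180K protein-binding microarrays incubated 1 h with ligand-free nuclear receptor dimers. Binding was detected with antibodies against each partner (one per run).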
In turn, AGAATGAGGTTAAGTTCAGGGAAACAGAATACAT showed a PBM binding z-score of -0.00698.
Same read-out and setting: then CCTACTGGACCAAGGTCATTGATCAGTCAAAGCA, with 0.618; and ATCTCTAGGTTAAGATAGTTCAGTGAATGCAAAT, with 0.754.
Same read-out and setting: then CAAACTAGTTCAAGAGGTCAAAGTCCGCTTCCCG, with 2.39; and CCTACTGGGCCATTCAGAGGTCAATGATCATATG, with 0.521; and AGAATGGGGTTACCAAAGATCAGGGAAACGCTTG, with 0.166.
The sequence ATCGAAAGGTCCAAGGTGAGTATACCCACCCGAA showed a PBM binding z-score of 0.175.
For ACTCGGATGACAAAGGTCAGAGCTACGCCAGTGA, the PBM binding z-score was found to be 0.503.
The sequence AGTCAAAGTTCATCTAGGTAACATAAGATATGCT showed a PBM binding z-score of 2.08.
The same measure, in the same setting: then CCTAGTTGGTCAAGGTCACACCCGCTATAGGTAC, with 1.02.
The same measure, in the same setting: with TCTAGTTGGTCACGGAGGTCACAAACGACGGGTA the figure was 0.892; with AGAATGAGGTTAAACGTAGATCAGGGAAGAAAGT, 0.141.
Still for that read-out and setting: with ACTTACGGCTCAACGAGGTTATAGCACGCGTATA the figure was 0.162; with AATACAGGGTGACTAGGCCAGAGTAGGTACGAAT, -0.0758; with GCTGCTAGTTCAACTGATGGTCAGCTAAAGCTCG, -0.641.
TAGCCTAGGTCATTCAGGGGCCAGCATAGAAAGC yielded a PBM binding z-score of 0.706.
As for TTGCCTAGGTCATTGGGCCAGTATAGTACGCATC, the PBM binding z-score was found to be 0.088.
With AGAATGAGATTACCAAAGATCAGGGAAACGCTTG, the PBM binding z-score is -0.574.
ATCGAAAGGTCGACCAGGTGAGTATACACCGTTT had a PBM binding z-score of 0.349.
The same measure, in the same setting: then CCTTACGGGTTACTCCAGGTTATAGCATCGGAGT, with -0.167; and TCTGCTAGGTCAACGTTGGTCAGCTAATCTGCTA, with 0.362; and ATATGTAGGATAGCTGGGGTCATTCAGACTAGGC, with 1.33.
CCTAGCAGGCCAATCTAGGTCACTCAAGGCTTGA displayed a PBM binding z-score of -0.859.
Still for that read-out and setting: with CAAACTAGGTCACAGTGGTCAAAGTCCGTGCGTA the figure was -0.0137; with CAAACTAGGTCACTAAAGGTCAAAGTCGAATGAC, 4.07; with GCTTACGGGTCCAAGGTTATAGCATGAATAGAAT, -0.0563.
The same measure, in the same setting: then ATATGTAGGTTATCGGGTCATACAGTTTGCGCAT, with 1.35; and TACCCTAGGTCATTCAGGGGCCAGTATAGAAAGC, with 4.99; and TCTTGTAGATCAACAGGAGGTTAATAAAGATCGA, with -0.135.
Still for that read-out and setting: then TCTAGTTGGTCTAAGGTCACACACTCGAAATGCG, with 1.6; and TAGCCTAGGTCATGGGCCAGTGTACCACGCGAAC, with -0.0634; and CCTACGGGGCCACGAAAGGTCATTGATTCAGTGA, with 0.262.
TCTTGTAGATCGATAGAGGTTAAGAAAGTGCGCT displayed a PBM binding z-score of -0.0814.
Same read-out and setting: with AGAATGAGGTTACCAAAGGTCAGGGAAACGCTTG the figure was 0.893; with CCGAGTTGGTCAAGGTCACACACGCTATAGGTAC, 0.352.
The same measure, in the same setting: then ACTTACGGGTCTACGAGGTTATAGCACGCGTATA, with 0.121; and AGTCAAAGTTCAGGACGACGTAACGTAAAGCACG, with -0.163; and CGTCCAAGGTCAGCGGGTCAGTGAAAGCGACGTG, with -0.324.
Sequence ATATGTAGGTTAGCTGGGGTCCTTCAGACTAGGC had a PBM binding z-score of 0.384.
The sequence GATATAGGGTCAGCTAGAGGCCAGAGTATGGAAA gave a PBM binding z-score of -0.307.

The test system of another experiment is PPARg:RXRa (NR concentration 180 nM, RXRa partner concentration 90 nM). Described as above. Put shortly: as §1
AGAATGAGGTTAAGTTCAGGGAAACAGAATACAT registered a PBM binding z-score of 3.45.
Still for that read-out and setting: with CCTACTGGACCAAGGTCATTGATCAGTCAAAGCA the figure was 2.11; with ATCTCTAGGTTAAGATAGTTCAGTGAATGCAAAT, 1.39; with CAAACTAGTTCAAGAGGTCAAAGTCCGCTTCCCG, 3.84.
The same measure, in the same setting: with CCTACTGGGCCATTCAGAGGTCAATGATCATATG the figure was 2.59; with AGAATGGGGTTACCAAAGATCAGGGAAACGCTTG, 4.62.
The same measure, in the same setting: then ATCGAAAGGTCCAAGGTGAGTATACCCACCCGAA, with 1.01; and ACTCGGATGACAAAGGTCAGAGCTACGCCAGTGA, with 4.68; and AGTCAAAGTTCATCTAGGTAACATAAGATATGCT, with 6.9.
As for CCTAGTTGGTCAAGGTCACACCCGCTATAGGTAC, the PBM binding z-score worked out at 2.92.
The same measure, in the same setting: with TCTAGTTGGTCACGGAGGTCACAAACGACGGGTA the figure was 3.15.
The same measure, in the same setting: then AGAATGAGGTTAAACGTAGATCAGGGAAGAAAGT, with 4; and ACTTACGGCTCAACGAGGTTATAGCACGCGTATA, with 0.821; and AATACAGGGTGACTAGGCCAGAGTAGGTACGAAT, with 2.6.
Regarding GCTGCTAGTTCAACTGATGGTCAGCTAAAGCTCG, the PBM binding z-score is -0.618.
Still for that read-out and setting: then TAGCCTAGGTCATTCAGGGGCCAGCATAGAAAGC, with 2.37.
Still for that read-out and setting: with TTGCCTAGGTCATTGGGCCAGTATAGTACGCATC the figure was 3.36; with AGAATGAGATTACCAAAGATCAGGGAAACGCTTG, 0.538; with ATCGAAAGGTCGACCAGGTGAGTATACACCGTTT, 3.14.
CCTTACGGGTTACTCCAGGTTATAGCATCGGAGT had a PBM binding z-score of 0.504.
For the sequence TCTGCTAGGTCAACGTTGGTCAGCTAATCTGCTA, the PBM binding z-score was 2.49.
On the same count and under the same terms, with ATATGTAGGATAGCTGGGGTCATTCAGACTAGGC the figure was 2.42; with CCTAGCAGGCCAATCTAGGTCACTCAAGGCTTGA, 2.1; with CAAACTAGGTCACAGTGGTCAAAGTCCGTGCGTA, 8.83.
Still for that read-out and setting: then CAAACTAGGTCACTAAAGGTCAAAGTCGAATGAC, with 10.1; and GCTTACGGGTCCAAGGTTATAGCATGAATAGAAT, with 1.97; and ATATGTAGGTTATCGGGTCATACAGTTTGCGCAT, with 7.64.
Sequence TACCCTAGGTCATTCAGGGGCCAGTATAGAAAGC gave a PBM binding z-score of 2.52.
On the same count and under the same terms, then TCTTGTAGATCAACAGGAGGTTAATAAAGATCGA, with 0.6; and TCTAGTTGGTCTAAGGTCACACACTCGAAATGCG, with 5.15.
Consider TAGCCTAGGTCATGGGCCAGTGTACCACGCGAAC, for which the PBM binding z-score turned out to be 4.13.
In turn, CCTACGGGGCCACGAAAGGTCATTGATTCAGTGA yielded a PBM binding z-score of 2.82.
The same measure, in the same setting: with TCTTGTAGATCGATAGAGGTTAAGAAAGTGCGCT the figure was -0.159; with AGAATGAGGTTACCAAAGGTCAGGGAAACGCTTG, 5.51; with CCGAGTTGGTCAAGGTCACACACGCTATAGGTAC, 3.12.
The same measure, in the same setting: with ACTTACGGGTCTACGAGGTTATAGCACGCGTATA the figure was 0.708.
With AGTCAAAGTTCAGGACGACGTAACGTAAAGCACG, the PBM binding z-score came out at 4.42.
For CGTCCAAGGTCAGCGGGTCAGTGAAAGCGACGTG, the PBM binding z-score was found to be 4.41.
In turn, ATATGTAGGTTAGCTGGGGTCCTTCAGACTAGGC yielded a PBM binding z-score of 2.96.
Same read-out and setting: then GATATAGGGTCAGCTAGAGGCCAGAGTATGGAAA, with 4.09.

For the origin of these results see the supplement of paper PMC6555819.
